This is an account of results in publication PMC7862700, “An all-to-all approach to the identification of sequence-specific readers for epigenetic DNA modifications on cytosine”.

What all share (assay): DAPPL (digital affinity profiling via proximity ligation, sequencing); 10 mM Tris-HCl pH 7.5, 50 mM NaCl, 1 mM DTT, 4% glycerol, room temperature, 30 min; GST-TFs on glutathione beads, 16-mer random dsDNA library, 0.1% formaldehyde crosslink after washing; high values mean tight binding
One experiment deals with T1, FEV (Homo sapiens, UniProt Q99581 1-238).
T1 sequence: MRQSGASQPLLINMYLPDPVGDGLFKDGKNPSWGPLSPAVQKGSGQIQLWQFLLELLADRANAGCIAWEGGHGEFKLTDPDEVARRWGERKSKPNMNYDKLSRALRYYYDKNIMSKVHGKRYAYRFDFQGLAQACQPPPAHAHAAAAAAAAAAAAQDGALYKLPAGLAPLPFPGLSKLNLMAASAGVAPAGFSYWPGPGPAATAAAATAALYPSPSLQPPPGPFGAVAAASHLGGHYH
Conditions: protein: recombinant; tags: N-terminal GST; dsDNA, one strand shown. In a few lines:
(§1)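 Binding signal is each hexamer's read frequency for a factor divided by its frequency in the tag-only sample. The factors were GST-fused human transcription factors from yeast, captured on glutathione beads, DNA-barcoded and pooled with that sample. Pools were incubated with 200 nmole of a random double-stranded 16-mer DNA library in Tris/NaCl/DTT/glycerol buffer at room temperature for 30 min, then washed, crosslinked with 0.1% formaldehyde, proximity-ligated with BsaI/T4 ligase (1 h, 37 °C), PCR-amplified and sequenced on an Illumina NextSeq500.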

The target of a further experiment is ETV5 (Homo sapiens, UniProt P41161 1-510). As to conditions: protein: recombinant; tags: N-terminal GST; dsDNA, one strand shown. In a few lines: as §1
The target of the next experiment is HSF1 (Homo sapiens, UniProt Q00613 1-529). As to conditions: protein: recombinant; tags: N-terminal GST; chain copies: 3; dsDNA, one strand shown. In a few lines: as §1
The target of the next experiment is T2, SPIC (Homo sapiens, UniProt Q8N5J4 1-248).
T2 sequence: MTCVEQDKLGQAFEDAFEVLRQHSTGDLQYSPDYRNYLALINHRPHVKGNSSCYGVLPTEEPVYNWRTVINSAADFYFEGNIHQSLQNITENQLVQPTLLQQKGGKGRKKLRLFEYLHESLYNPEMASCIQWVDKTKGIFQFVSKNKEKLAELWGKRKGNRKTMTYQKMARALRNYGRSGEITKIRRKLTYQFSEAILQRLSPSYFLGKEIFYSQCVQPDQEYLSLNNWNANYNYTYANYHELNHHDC
As to conditions: protein: recombinant; tags: N-terminal GST; dsDNA, one strand shown. In a few lines:
as §1

The target of a further experiment is ELF4 (Homo sapiens, UniProt Q99607 1-663). As to conditions: protein: recombinant; tags: N-terminal GST; dsDNA, one strand shown. In a few lines:
as §1

In another experiment the target is T3, ELK4 (Homo sapiens, UniProt P28324-2 1-405).
T3 sequence: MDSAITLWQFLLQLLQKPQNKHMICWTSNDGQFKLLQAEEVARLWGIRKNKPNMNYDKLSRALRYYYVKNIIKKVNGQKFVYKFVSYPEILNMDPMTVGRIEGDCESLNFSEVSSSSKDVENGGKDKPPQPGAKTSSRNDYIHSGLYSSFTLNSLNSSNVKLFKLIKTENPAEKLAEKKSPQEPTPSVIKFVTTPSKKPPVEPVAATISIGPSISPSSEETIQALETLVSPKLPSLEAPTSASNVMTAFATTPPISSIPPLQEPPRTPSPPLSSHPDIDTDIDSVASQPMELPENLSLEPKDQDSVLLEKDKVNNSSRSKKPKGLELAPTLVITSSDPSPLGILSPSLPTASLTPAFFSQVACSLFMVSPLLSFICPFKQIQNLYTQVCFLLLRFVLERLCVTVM
As to conditions: protein: recombinant; tags: N-terminal GST; dsDNA, one strand shown. In a few lines:
as §1

The target of the next experiment is T4, ETV2 (Homo sapiens, UniProt O00321 1-342).
T4 sequence: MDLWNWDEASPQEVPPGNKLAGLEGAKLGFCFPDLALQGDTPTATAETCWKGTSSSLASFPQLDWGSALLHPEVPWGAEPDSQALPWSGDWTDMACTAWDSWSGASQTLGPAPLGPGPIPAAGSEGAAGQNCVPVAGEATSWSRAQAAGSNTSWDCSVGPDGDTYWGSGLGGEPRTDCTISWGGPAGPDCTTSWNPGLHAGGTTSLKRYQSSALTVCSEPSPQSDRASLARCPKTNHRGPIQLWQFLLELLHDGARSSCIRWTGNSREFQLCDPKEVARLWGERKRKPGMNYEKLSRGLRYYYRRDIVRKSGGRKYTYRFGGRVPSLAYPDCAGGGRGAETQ
As to conditions: protein: recombinant; tags: N-terminal GST; dsDNA, one strand shown. In a few lines:
as §1

In the next experiment the target is T5, ELF3 (Homo sapiens, UniProt P78545 1-371).
T5 sequence: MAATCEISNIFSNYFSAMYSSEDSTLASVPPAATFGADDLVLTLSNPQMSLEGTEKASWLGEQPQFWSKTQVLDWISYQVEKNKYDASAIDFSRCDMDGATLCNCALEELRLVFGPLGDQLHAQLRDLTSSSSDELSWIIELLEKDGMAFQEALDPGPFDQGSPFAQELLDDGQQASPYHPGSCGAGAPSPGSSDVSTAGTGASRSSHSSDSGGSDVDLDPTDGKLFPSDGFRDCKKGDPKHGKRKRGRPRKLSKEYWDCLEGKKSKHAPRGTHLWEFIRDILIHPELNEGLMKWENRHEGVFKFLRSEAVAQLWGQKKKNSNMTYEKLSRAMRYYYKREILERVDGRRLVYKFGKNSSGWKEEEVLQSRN
As to conditions: protein: recombinant; tags: N-terminal GST; dsDNA, one strand shown. In a few lines: as §1

The target of a further experiment is CRX (Homo sapiens, UniProt O43186 1-299). Conditions: protein: recombinant; tags: N-terminal GST; dsDNA, one strand shown. In a few lines: as §1
The next experiment concerns the target ETV1 (Homo sapiens, UniProt P50549 1-477). As to conditions: protein: recombinant; tags: N-terminal GST; dsDNA, one strand shown. In a few lines: as §1
The target in the next experiment is T6, ERF (Homo sapiens, UniProt P50548 1-548).
T6 sequence: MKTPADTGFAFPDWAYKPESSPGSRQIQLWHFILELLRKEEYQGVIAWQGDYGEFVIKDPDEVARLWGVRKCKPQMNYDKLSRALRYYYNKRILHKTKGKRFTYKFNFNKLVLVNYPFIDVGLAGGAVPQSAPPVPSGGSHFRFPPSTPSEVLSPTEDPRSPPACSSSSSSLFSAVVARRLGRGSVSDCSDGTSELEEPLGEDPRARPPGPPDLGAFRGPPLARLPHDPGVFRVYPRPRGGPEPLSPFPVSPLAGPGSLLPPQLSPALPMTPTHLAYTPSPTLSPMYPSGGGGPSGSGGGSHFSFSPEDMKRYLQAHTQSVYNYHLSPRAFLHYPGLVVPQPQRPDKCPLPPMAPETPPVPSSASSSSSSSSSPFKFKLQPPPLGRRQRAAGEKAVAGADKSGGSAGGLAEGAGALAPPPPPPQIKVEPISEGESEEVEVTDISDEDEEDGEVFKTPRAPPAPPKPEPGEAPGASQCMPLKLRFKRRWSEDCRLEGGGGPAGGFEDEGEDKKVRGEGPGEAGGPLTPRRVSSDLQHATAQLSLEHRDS
As to conditions: protein: recombinant; tags: N-terminal GST; dsDNA, one strand shown. In a few lines:
as §1

Another experiment has as its target T7, ETV3L (Homo sapiens, UniProt Q6ZN32 1-361).
T7 sequence: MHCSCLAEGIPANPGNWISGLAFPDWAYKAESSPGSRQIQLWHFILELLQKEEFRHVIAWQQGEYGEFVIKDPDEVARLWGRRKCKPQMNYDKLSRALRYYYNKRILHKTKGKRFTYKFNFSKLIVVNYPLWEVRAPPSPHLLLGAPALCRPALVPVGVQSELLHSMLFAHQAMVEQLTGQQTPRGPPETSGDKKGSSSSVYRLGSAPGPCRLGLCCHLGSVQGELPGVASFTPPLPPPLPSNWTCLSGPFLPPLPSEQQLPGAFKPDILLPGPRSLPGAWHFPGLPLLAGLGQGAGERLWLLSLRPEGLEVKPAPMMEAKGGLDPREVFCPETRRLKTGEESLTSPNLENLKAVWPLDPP
Conditions: protein: recombinant; tags: N-terminal GST; dsDNA, one strand shown. In a few lines:
as §1

A further experiment addresses T8, ETS2 (Homo sapiens, UniProt P15036 1-469).
T8 sequence: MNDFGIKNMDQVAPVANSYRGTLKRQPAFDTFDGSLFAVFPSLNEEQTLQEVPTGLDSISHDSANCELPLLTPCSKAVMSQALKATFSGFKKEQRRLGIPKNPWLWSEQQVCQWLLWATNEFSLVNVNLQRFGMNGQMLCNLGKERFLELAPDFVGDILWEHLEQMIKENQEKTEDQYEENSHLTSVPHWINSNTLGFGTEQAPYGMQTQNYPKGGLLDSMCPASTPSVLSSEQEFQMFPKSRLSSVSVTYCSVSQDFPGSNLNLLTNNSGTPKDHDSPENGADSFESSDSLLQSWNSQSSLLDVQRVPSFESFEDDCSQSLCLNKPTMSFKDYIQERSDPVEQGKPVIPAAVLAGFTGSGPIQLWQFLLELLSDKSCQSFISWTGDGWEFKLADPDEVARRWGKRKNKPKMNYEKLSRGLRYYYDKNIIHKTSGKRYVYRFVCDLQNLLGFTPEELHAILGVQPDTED
As to conditions: protein: recombinant; tags: N-terminal GST; dsDNA, one strand shown. In a few lines:
as §1

For another experiment, the target named is T9, SPDEF (Homo sapiens, UniProt O95238 1-335).
T9 sequence: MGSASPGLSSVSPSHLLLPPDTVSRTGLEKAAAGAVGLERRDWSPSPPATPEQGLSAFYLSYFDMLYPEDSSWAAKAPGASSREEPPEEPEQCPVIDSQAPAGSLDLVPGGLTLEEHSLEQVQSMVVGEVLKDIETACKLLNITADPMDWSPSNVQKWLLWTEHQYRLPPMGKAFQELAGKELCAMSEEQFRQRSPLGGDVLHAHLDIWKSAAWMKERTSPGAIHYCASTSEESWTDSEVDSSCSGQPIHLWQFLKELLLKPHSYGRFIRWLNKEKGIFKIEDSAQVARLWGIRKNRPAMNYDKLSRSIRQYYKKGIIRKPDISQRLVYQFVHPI
Conditions: protein: recombinant; tags: N-terminal GST; dsDNA, one strand shown. In a few lines:
as §1

A further experiment addresses T10, ETV7 (Homo sapiens, UniProt Q9Y603 1-341).
T10 sequence: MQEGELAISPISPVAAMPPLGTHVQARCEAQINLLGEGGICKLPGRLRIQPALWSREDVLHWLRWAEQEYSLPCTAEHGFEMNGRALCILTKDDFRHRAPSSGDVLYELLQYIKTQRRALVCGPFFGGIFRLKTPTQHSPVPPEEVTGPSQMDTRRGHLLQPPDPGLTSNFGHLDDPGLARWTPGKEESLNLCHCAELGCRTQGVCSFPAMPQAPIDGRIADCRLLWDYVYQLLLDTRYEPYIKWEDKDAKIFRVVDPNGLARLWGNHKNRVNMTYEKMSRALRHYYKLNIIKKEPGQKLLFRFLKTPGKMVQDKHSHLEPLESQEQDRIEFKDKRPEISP
As to conditions: protein: recombinant; tags: N-terminal GST; dsDNA, one strand shown. In a few lines:
as §1

A further experiment deals with T11, ELF5 (Homo sapiens, UniProt Q9UKW6-2 1-255).
T11 sequence: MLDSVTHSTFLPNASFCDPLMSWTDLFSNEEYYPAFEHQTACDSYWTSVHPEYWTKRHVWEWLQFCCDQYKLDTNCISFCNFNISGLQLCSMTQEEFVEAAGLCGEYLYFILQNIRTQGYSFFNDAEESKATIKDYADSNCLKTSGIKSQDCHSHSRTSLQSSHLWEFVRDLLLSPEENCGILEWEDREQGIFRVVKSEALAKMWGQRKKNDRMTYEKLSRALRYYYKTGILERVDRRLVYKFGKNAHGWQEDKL
Conditions: protein: recombinant; tags: N-terminal GST; dsDNA, one strand shown. In a few lines: as §1

The next experiment concerns the target T12, ETV3 (Homo sapiens, UniProt P41162-2 1-143).
T12 sequence: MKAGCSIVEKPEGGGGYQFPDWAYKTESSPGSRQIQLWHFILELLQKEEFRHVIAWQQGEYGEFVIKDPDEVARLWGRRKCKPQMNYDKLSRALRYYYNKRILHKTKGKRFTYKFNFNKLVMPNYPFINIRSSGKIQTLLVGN
As to conditions: protein: recombinant; tags: N-terminal GST; dsDNA, one strand shown. In a few lines:
as §1

A further experiment concerns the target ETV6 (Homo sapiens, UniProt P41212 1-452). As to conditions: protein: recombinant; tags: N-terminal GST; dsDNA, one strand shown. In a few lines: as §1

Sequence of ELF4 (Q99607 whole entry): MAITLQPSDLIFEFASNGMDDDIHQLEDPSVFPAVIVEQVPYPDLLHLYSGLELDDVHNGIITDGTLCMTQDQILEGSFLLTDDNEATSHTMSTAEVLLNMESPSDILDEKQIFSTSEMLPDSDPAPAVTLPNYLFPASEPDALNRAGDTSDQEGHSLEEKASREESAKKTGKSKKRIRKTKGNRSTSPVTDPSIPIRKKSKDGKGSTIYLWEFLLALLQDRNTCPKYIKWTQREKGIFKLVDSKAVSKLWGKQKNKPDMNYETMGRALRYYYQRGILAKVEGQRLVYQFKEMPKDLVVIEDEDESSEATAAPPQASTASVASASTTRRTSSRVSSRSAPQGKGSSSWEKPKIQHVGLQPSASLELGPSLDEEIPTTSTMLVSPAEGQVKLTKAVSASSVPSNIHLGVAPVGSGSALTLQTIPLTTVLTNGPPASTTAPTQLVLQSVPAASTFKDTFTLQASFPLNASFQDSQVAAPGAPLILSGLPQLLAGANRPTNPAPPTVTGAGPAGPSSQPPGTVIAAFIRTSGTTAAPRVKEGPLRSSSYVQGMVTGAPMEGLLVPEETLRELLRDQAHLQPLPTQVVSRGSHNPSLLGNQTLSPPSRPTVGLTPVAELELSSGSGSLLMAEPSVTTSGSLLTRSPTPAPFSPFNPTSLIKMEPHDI
Sequence of CRX (O43186 whole entry): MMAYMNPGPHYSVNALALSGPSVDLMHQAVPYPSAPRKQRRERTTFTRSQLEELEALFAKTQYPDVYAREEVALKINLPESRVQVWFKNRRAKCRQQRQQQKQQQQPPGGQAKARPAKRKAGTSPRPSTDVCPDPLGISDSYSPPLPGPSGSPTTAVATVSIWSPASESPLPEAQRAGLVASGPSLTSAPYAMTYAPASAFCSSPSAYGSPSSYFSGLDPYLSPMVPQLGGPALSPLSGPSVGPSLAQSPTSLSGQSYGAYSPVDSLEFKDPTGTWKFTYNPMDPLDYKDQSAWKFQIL
Sequence of ETV5 (P41161 whole entry): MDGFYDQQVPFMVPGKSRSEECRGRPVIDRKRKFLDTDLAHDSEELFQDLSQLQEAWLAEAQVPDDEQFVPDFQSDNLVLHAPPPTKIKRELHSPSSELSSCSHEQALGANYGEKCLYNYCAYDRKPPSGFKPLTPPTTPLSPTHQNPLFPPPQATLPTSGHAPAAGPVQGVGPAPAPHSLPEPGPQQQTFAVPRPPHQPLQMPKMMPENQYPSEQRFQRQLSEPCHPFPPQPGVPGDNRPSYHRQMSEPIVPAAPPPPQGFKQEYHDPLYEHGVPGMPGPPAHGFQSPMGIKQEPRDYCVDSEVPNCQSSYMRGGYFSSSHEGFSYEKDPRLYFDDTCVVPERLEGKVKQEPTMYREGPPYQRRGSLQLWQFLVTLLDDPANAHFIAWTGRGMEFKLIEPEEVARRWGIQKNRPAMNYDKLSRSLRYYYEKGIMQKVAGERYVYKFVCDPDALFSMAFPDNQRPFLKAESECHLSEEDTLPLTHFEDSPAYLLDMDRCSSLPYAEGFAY
Sequence of ETV1 (P50549 whole entry): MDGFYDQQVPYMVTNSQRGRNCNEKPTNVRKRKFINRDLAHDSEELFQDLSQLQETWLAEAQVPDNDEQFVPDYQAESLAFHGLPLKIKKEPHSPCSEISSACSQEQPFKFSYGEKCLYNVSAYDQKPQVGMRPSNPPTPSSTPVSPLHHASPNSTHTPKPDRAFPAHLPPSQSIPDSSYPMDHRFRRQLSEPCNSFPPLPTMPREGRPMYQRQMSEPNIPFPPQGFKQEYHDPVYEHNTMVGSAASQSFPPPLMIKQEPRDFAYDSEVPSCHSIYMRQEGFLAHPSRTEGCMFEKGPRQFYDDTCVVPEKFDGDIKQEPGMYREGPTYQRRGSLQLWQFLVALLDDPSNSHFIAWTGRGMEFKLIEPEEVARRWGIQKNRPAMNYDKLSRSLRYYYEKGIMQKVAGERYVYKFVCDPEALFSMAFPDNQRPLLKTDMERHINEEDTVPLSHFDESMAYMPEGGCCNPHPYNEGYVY
Sequence of HSF1 (Q00613 whole entry): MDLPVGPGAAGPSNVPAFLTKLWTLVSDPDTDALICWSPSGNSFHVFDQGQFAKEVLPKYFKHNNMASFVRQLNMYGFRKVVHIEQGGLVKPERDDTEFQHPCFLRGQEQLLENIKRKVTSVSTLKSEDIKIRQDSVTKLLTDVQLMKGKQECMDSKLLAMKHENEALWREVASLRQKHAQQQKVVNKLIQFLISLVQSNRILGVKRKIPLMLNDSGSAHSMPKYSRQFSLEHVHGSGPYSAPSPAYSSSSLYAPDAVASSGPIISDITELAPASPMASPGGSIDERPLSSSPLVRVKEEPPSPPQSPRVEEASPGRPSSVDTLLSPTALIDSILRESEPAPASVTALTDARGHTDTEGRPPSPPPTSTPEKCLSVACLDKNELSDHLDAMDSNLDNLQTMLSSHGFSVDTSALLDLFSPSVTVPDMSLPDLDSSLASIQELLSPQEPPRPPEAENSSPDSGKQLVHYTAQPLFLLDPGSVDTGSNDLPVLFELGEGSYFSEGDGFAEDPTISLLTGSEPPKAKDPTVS
Sequence of ETV6 (P41212 whole entry): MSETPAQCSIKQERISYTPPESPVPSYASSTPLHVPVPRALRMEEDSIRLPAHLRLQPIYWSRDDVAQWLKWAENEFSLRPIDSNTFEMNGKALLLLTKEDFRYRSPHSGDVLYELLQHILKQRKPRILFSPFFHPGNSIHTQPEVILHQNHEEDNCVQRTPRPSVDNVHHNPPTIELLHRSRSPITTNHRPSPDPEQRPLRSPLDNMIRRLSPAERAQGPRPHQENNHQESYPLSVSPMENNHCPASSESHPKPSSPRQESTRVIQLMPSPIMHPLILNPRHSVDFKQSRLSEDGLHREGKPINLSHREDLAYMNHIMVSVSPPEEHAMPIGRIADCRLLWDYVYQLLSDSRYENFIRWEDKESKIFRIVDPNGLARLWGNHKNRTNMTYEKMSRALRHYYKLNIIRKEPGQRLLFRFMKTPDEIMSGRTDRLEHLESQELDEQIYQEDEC

As to TCATCT, the binding signal is 1.08 fold enrichment (6-mer frequency, TF over GST control) with FEV; 1.19 fold enrichment (6-mer frequency, TF over GST control) with ETV5; 1.44 fold enrichment (6-mer frequency, TF over GST control) with HSF1; 1.32 fold enrichment (6-mer frequency, TF over GST control) in the experiment with SPIC; 1.18 fold enrichment (6-mer frequency, TF over GST control) in the experiment with ELF4; 1.59 fold enrichment (6-mer frequency, TF over GST control) with ELK4. In addition, the binding signal in the experiment with ETV2 was 1.38 fold enrichment (6-mer frequency, TF over GST control); with ELF3, 1.37 fold enrichment (6-mer frequency, TF over GST control); with CRX, 1.5 fold enrichment (6-mer frequency, TF over GST control); with ETV1 it was 1.15 fold enrichment (6-mer frequency, TF over GST control); in the experiment with ERF it was 1.21 fold enrichment (6-mer frequency, TF over GST control); with ETV3L it was 1.22 fold enrichment (6-mer frequency, TF over GST control). For the same sequence, the binding signal with ETS2 was 1.2 fold enrichment (6-mer frequency, TF over GST control); in the experiment with SPDEF, 1.07 fold enrichment (6-mer frequency, TF over GST control); with ETV7, 1.14 fold enrichment (6-mer frequency, TF over GST control); in the experiment with ELF5 it was 1.17 fold enrichment (6-mer frequency, TF over GST control); with ETV3, 1.19 fold enrichment (6-mer frequency, TF over GST control); in the experiment with ETV6, 1.22 fold enrichment (6-mer frequency, TF over GST control).
